# Screening data (PubChem)
# Shown are actives, neighbours in structure and some others; about 10% of the full set was active somewhere.
# SARS PLP yeast: qHTS of Yeast-based Assay for SARS-CoV PLP. 0.19% of 330,000 active. Potency, µM (top dose mostly 32.9 µM), for the others: at the highest dose activity, positive = growth rescue, most hits filed as activators. S. cerevisiae expressing SARS-CoV PLpro, growth rescue; also: potency is read from the fitted curve at half-maximal effect; 0% is about no effect; nearly all actives have a fitted effect of over 55% in size
# NS1 function inh: qHTS Assay for Inhibitors of Influenza NS1 Protein Function. Potency, µM (titrated, usually from 46.1 µM), without a hit: at the top dose activity, positive = more growth. 0.4% of 270,000 active; also: potency is read from the fitted curve at half-maximal effect; actives are rising curves; nearly all actives have a fitted effect of over 50% in size
#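 In this qHTS, NS1 from influenza A is expressed in budding yeast, where it slows growth. Cells are switched from glucose to 2% galactose medium (pH 6.0, -URA), treated with compound, and growth recovery is read at OD600.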
# Pf growth 48h: Primary qHTS for delayed death inhibitors of the malarial parasite plastid, 48 hour incubation; AID 504832, 2011; Potency, µM (doses to about 28.7 µM), inactives show at the highest dose activity change, negative = inhibition, usual class: inhibitors; P. falciparum luciferase growth in erythrocytes, 48 h; 5.9% of 310,000 active; active = well fitted inhibition curve with a large enough effect; inconclusive = small, poorly fitted or top-dose-only effect, or another doubt; inactive = no such curve, though single readings can be large or run the other way; also: potency is read from the fitted curve at half-maximal effect; % is scaled to controls: 0 for no effect and ±100 for the full control effect
#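 Erythrocytes infected with P. falciparum carrying an integrated firefly luciferase reporter (2% hematocrit, 0.1% parasitemia final) were exposed to compounds in RPMI 1640 with 0.5% Albumax at 37 C, 5% CO2. Growth inhibition was scored as reduced luminescence.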
# Pf growth 96h: Primary qHTS for delayed death inhibitors of the malarial parasite plastid, 96 hour incubation; AID 504834, 2011; P. falciparum luciferase reporter growth, 96 h; 6.9% of 320,000 active; Potency, µM (titrated, usually from 28.7 µM), for inactives: at the top dose activity change, negative = inhibition, most hits filed as inhibitors; active = well fitted inhibition curve with a large enough effect; inconclusive = small, poorly fitted or top-dose-only effect, or another doubt; inactive = no such curve, though single readings can be large or run the other way; also: potency is read from the fitted curve at half-maximal effect; % is scaled to controls: 0 for no effect and ±100 for the full control effect
#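 Two-generation exposure (96 h) targets delayed-death phenotype. Reporter parasites carrying integrated firefly luciferase, in red cells at 2% hematocrit and 0.05% parasitemia final, kept at 37 C, 5% CO2; luminescence loss indicates inhibition.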
# NS1 inh valid: Assay for Inhibitors of Influenza NS1 Protein Function: Hit Validation; shares compounds with NS1 function inh; influenza NS1 function cell assay, 15-point titration; activity change, negative = inhibition, % at 32.9 µM; 1,400 tested, under 10 active; AID 492980, 2010; also: 0% is about no effect
# The depositor's hits bear a star; i = inactive; ? = inconclusive; nt = no result given. Unless noted, calls follow the shape of the full dose curve.
SMILES,SARS PLP yeast,NS1 function inh,Pf growth 48h,Pf growth 96h,NS1 inh valid
COC(=O)c1c(-c2c(Cl)cccc2Cl)noc1C(=O)NNC(=O)N(C)C,-0.4%,3.5%,25.8%,36.5%,nt
O=c1[nH]c(=S)n(-c2ccc(Br)cc2)c(O)c1C=Nc1ccc(N2CCOCC2)cc1,-12.3%,7.94µM*,40.8%,-13.0%,5.9
COc1ccc(CN2C(=O)NC(=O)/C(=C/c3ccc(OC)c(OC)c3OC)C2=O)cc1,-0.2%,10µM*,?,?,35.0
COc1cc(OC)c2c(-c3ccccc3)cc(=O)oc2c1C(CC(=O)N1CCN(c2ccccc2)CC1)c1ccc(N(C)C)cc1 (configuration not stated),0.3%,1.5%,?,?,nt
CCCCC(=O)Nc1ccc2c(c1)nc1n2CCSC1,-12.5%,8.91µM*,133.9%,nt,-11.8
Cc1ccc(C2=CC(c3cccs3)n3nnnc3N2)cc1 (configuration not stated),-1.8%,3.16µM*,61.9%,22.8%,-3.8
Cc1cc(NC(=O)c2cccc(S(=O)(=O)N(C)C)c2)n(-c2ccccn2)n1,-2.2%,12.6µM*,nt,4.65µM*,-15.2
CC(C)C[C@H]1C(=O)N2CCCC2[C@]2(O)O[C@](NC(=O)[C@@H]3C=C4c5cccc6[nH]c(Br)c(c56)C[C@H]4N(C)C3)(C(C)C)C(=O)N12 (some centres not stated),nt,5.62µM*,3.38µM*,?,?
COc1ccc(-c2nc(NC(=O)C3CC(=O)N(c4ccc5c(c4)OCCO5)C3)sc2C)cc1 (configuration not stated),-1.6%,11.2µM*,30.7%,?,7.0
NC(=O)c1ccsc1NC(=O)C1CCCN1S(=O)(=O)c1ccc(Cl)cc1 (configuration not stated),0.0%,8.91µM*,?,nt,-24.1
CCOc1cc(/C=C2\SC(=Nc3ccccc3)N(c3ccccc3)C2=O)ccc1OCC(=O)O,9.8%,?,?,?,-34.9
O=C(CN1C(=O)CSc2ccccc21)N1CCc2ccccc21,-1.0%,?,-5.9%,?,4.2
CCCCNC(=O)c1onc(CCl)c1C(=O)OC,-1.8%,1.12µM*,-2.8%,?,-8.0
CCCCCCCn1c(C)nnc1-c1cnn(C)c1N,0.9%,nt,i,41.5%,nt
COc1cccc2c1OCC/C2=N\NC(=O)COc1ccc(C)cc1,-2.1%,?,21.8%,?,-28.1
Cc1cc2cc(CNC(=O)c3ccc(S(=O)(=O)N4CCCCC4)cc3)ccc2[nH]1,2.1%,11.2µM*,?,?,17.7
O=C(NNC(=O)c1ccccc1O)c1ccc(Cl)c(S(=O)(=O)N2CCCCC2)c1,-2.6%,nt,-25.3%,-0.3%,nt
N=Nc1c(O)n(CC(=O)Nc2ccccc2)c2ccccc12,8.2%,2.51µM*,?,33.6%,23.9
Cc1ccc(C(=O)C(C)OC(=O)Cn2[nH]c(=O)c3ccccc3c2=O)cc1C (configuration not stated),-6.5%,3.7%,31.1%,49.3%,nt
O=C(NCc1ccco1)C1CCCN(S(=O)(=O)c2ccc(-n3cnnn3)cc2)C1 (configuration not stated),0.9%,3.98µM*,-15.9%,?,22.7
O=C(COc1ncnc2ccccc12)Nc1ccc(Cl)c([N+](=O)[O-])c1,-11.6%,6.1%,23.6%,17.9%,nt
Cc1ccc(C(=O)NNC(=O)c2ccc3ccccc3c2O)cc1,-3.1%,-60.3%,0.2%,24.3%,nt
CCc1ccc(N=C2NC(=O)/C(=C/c3ccc(OCC(=O)O)c(OC)c3)S2)cc1,-0.7%,11.2µM*,-13.8%,?,46.2
CC1C(=O)C(=O)C=CN1C (configuration not stated),nt,nt,?,-5.3%,nt
CS(=O)(=O)N(CC(=O)O)Cc1ccccc1,nt,2.8%,nt,nt,nt
O=c1cc(O)cc(/C=C/c2ccc(O)c(O)c2)o1,nt,6.31µM*,nt,nt,38.1
CCSC(=O)NC1CCCCC1,-0.3%,7.0%,2.7%,17.5%,nt
CCCc1ccc2oc(C(=O)N(Cc3nccn3C)C(C)C)c(C)c2c1,2.7%,?,?,-4.5%,?
